Potency and outcome data for 7 molecules are collected here from PubChem BioAssay (Tox21).

Assay [1] is described as follows: qHTS assay for small molecule agonists of the p53 signaling pathway (AID 651631; calls by dose curve; further: nearly all actives have a fitted effect of over 15% in size; further: potency means the concentration at half of the fitted maximal effect). In a few lines:
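p53RE-bla HCT-116 cells; compounds 16 h, 37 °C; LiveBLAzer B/G FRET substrate 2 h RT; fluorescence intensity read-out, qHTS format.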

A short description of assay [2]: qHTS assay for small molecules that induce genotoxicity in human embryonic kidney cells expressing luciferase-tagged ATAD5 (AID 651632). Further: nearly all actives have a fitted effect of over 15% in size. Further: potency means the concentration at half of the fitted maximal effect. In a few lines: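 HEK293T cells carrying luciferase-tagged ATAD5 were given compound or DMSO vehicle and incubated 16 hr at 37C, 5% CO2. Luciferase activity was read after 30 min at room temperature with Amplite; a rise signals genotoxic stress.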
On the technique in general: qHTS replaces the single test concentration by a dilution series.

Assay [3] can be described thus: qHTS assay for small molecule agonists of the p53 signaling pathway - cell viability (AID 651633; calls by dose curve; further: nearly all actives have a fitted effect of over 30% in size; further: potency means the concentration at half of the fitted maximal effect). The method, boiled down: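 p53RE-bla cells, seeded at 4,000 per well and rested 5 h at 37 C/5% CO2, received compounds in DMSO for 16 h at 37 C. CellTiter-Glo was then added, and luminescence was read after 30 min at room temperature to gauge cytotoxicity.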
The nature of assay [4]: qHTS assay for small molecules that induce genotoxicity in human embryonic kidney cells expressing luciferase-tagged ATAD5 - cell viability (AID 651634; calls by dose curve; further: nearly all actives have a fitted effect of over 25% in size; further: potency means the concentration at half of the fitted maximal effect). The method, boiled down: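 HEK293T cells carrying luciferase-tagged ATAD5, 2,000 cells/well, exposed to compound for 15.5 hr at 37C. Viability read as live-cell protease activity by CellTiter-Fluor fluorescence after 30 min at 37C.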

A short description of assay [5]: qHTS assay for small molecule disruptors of the mitochondrial membrane potential - cell viability (AID 720634; calls by dose curve; further: nearly all actives have a fitted effect of over 20% in size; further: potency means the concentration at half of the fitted maximal effect). The method, boiled down:
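HepG2 cells, 2,000 per well, attached overnight, then treated 1 hr at 37 C, 5% CO2. Viability read as ATP by CellTiter-Glo luminescence after 30 min at room temperature. Read in the same wells as the m-MPI membrane-potential dye assay.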

Assay [6] is described as follows: qHTS assay for small molecule disruptors of the mitochondrial membrane potential (AID 720635). Further: potency means the concentration at half of the fitted maximal effect. The method, boiled down:
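HepG2 cells (2,000/well) attached overnight at 37C, then took compound for 1 hr at 37C, 5% CO2. Mito-MPS dye was added for 30 min; fluorescence was read at 490/535 nm (monomers) and 540/590 nm (aggregates).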

The nature of assay [7]: qHTS assay to test for compound auto fluorescence at 590 nm (red) in HepG2 cells (AID 720674). In a few lines: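 Rose Bengal sodium served as the red fluorophore standard. HepG2 monolayers (overnight attachment, MEM with 10% FBS) were exposed to test compounds for 1 hr at 37 C and read at Ex 540/Em 590 nm.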
A short description of assay [8]: qHTS assay to test for compound auto fluorescence at 535 nm (green) in HepG2 cells (AID 720675).
A short description of assay [9]: qHTS assay to test for compound auto fluorescence at 590 nm (red) in HEK293 cells (AID 720679). In a few lines:
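HEK293 cells (2,000/well, medium with 10% dialyzed FBS) attached for 4-5 hr at 37C, received 23 nL compound and were incubated overnight at 37C, 5% CO2. Red fluorescence was then read at 540/590nm Ex/Em, referenced to Rose Bengal sodium.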

Assay [10] can be described thus: qHTS assay to test for compound auto fluorescence at 535 nm (green) in HEK293 cells (AID 720680).
Assay [11] in a line: qHTS assay to test for compound auto fluorescence at 460 nm (blue) in HEK293 cell free culture (AID 720681). The method, boiled down:
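Test compounds were pinned into cell-free culture medium (DMEM with 10% FBS) and fluorescence was read directly at Ex/Em 405/460 nm. Signals were expressed as fluorescence equivalents of triamterene, with DMSO vehicle as control.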

A short description of assay [12]: qHTS assay to test for compound auto fluorescence at 535 nm (green) in HEK293 cell free culture (AID 720682). The method, boiled down: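 Cell-free medium (DMEM, 10% FBS) receives compound or DMSO by pintool. Plate read directly at Ex 485/Em 535 nm. Signal converted to fluorescein equivalency.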
Assay [13] can be described thus: qHTS assay to test for compound auto fluorescence at 590 nm (red) in HEK293 cell free culture (AID 720683). The method, boiled down: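 Tox21 10K library compounds were pinned into cell-free DMEM with 10% FBS and fluorescence was read at excitation 540 nm. Activity is expressed as Rose Bengal sodium equivalency.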
Assay [14] is described as follows: qHTS assay to test for compound auto fluorescence at 590 nm (red) in HepG2 cell free culture (AID 720684). The method, boiled down: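 Red fluorescence (540 nm excitation, 590 nm emission) was measured after compound transfer into cell-free MEM supplemented with 10% FBS. Values are equivalencies against Rose Bengal sodium.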
A short description of assay [15]: qHTS assay to test for compound auto fluorescence at 460 nm (blue) in HepG2 cell free culture (AID 720685). The method, boiled down:
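Compound (23 nL) or DMSO pinned into cell-free MEM with 10% FBS; blue fluorescence read at 405/460 nm excitation/emission, expressed as auto-fluorescence equivalency to triamterene.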

Assay [16] is described as follows: qHTS assay to test for compound auto fluorescence at 535 nm (green) in HepG2 cell free culture (AID 720686).
Assay [17] in a line: qHTS assay to test for compound auto fluorescence at 460 nm (blue) in HEK293 cells (AID 720678). The method, boiled down: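 HEK293 cells (2,000 per well, medium with 10% dialyzed FBS) attached for 4-5 hr at 37C, then received compound and stood overnight at 37C, 5% CO2. Blue fluorescence was read at Ex/Em 405/460 nm and expressed relative to triamterene.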
The target in assay [18] is Glucocorticoid receptor (Homo sapiens) (UniProt P04150). As to the kind of experiment: qHTS assay to identify small molecule agonists of the glucocorticoid receptor (GR) signaling pathway (AID 720691; active means well fitted activation curve with a large enough effect in the signal ratio in the repeat runs, not every such curve was filed as active; the % refers to the signal ratio). In a few lines:
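GR-bla HeLa cells carrying a GRE-driven beta-lactamase reporter, exposed to compounds for 18 h at 37 C. Reporter activation read as fluorescence after 2 h with LiveBLAzer B/G FRET substrate at room temperature.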

Assay [19] has the same target. As to the kind of experiment: qHTS assay to identify small molecule antagonists of the glucocorticoid receptor (GR) signaling pathway (AID 720692; active means well fitted inhibition curve with a large enough effect in the signal ratio in the repeat runs, not every such curve was filed as active; the % refers to the signal ratio; further: potency means the concentration at half of the fitted maximal effect). The method, boiled down: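 GR-bla HeLa cells carrying a GRE-driven beta-lactamase reporter received compound after 4 h plating, then dexamethasone (5 nM final). After 18 h at 37C, the FRET substrate was loaded for 2 h at room temperature and fluorescence read.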

Assay [20] in a line: qHTS assay to test for compound auto fluorescence at 460 nm (blue) in HepG2 cells (AID 720687). The method, boiled down:
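Cells (2,000/well in MEM with 10% FBS) attached overnight at 37 C, then were exposed to compound or DMSO for 1 hr at 37 C, 5% CO2. Fluorescence read at Ex/Em 405/460 nm, expressed as triamterene-equivalent signal.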

“And” between values parts separate entries of the source, which are not always exact repeats. Equal entries are not always repeated. Results filed as inconclusive are left out. A structure can be active in one record and inactive in another. The source made the active and inactive calls. Unless noted, the call rests on the fitted dose curve; in most records, active means well fitted curve in the direction sought with a large enough effect in the repeat runs; inconclusive means weak or mixed curves; inactive means no such curve, though single readings can be large; an effect the other way counts as inactive or inconclusive.

Glucocorticoid receptor (Homo sapiens), sequence (P04150 whole entry, looked up): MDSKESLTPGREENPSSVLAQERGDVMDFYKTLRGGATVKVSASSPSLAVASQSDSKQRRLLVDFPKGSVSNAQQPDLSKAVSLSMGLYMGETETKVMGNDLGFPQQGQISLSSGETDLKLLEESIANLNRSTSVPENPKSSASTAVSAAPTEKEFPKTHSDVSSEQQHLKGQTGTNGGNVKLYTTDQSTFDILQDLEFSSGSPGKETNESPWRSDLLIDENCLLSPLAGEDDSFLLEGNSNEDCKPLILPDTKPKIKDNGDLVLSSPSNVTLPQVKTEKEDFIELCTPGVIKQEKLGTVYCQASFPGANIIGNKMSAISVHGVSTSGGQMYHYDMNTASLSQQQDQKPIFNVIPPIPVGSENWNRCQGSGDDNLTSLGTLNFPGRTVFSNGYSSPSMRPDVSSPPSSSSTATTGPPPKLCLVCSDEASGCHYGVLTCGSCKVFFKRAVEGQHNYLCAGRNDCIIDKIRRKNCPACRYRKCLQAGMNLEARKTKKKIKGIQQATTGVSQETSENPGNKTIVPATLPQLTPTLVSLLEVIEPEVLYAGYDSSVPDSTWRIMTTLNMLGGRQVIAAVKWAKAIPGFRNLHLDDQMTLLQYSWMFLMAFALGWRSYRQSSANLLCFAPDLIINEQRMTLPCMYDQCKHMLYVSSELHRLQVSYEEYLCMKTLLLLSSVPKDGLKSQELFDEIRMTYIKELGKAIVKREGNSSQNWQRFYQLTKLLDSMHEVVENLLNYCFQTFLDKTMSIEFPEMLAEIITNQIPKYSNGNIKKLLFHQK

In the case of `O=C(Nc1ccc(Cl)cc1)Nc1ccc(Cl)c(Cl)c1`, the Potency in [1] was 7.5 µM (active) and 5.42 µM (active) and 15.4 µM (active); in [4] it was 9.44 µM (active); in assay [5], 1.93 µM (active); in assay [6], 150 nM (active) and 68.2 nM (active) and 86.3 nM (active). Also, the Potency result in assay [2], in [3], in [7], in [8], in [9] and in assay [10] was “inactive” throughout. The Potency result in assay [12], in [13], in assay [14] and in assay [16] was “inactive” in each case. Further, the call in [11] and in assay [15] was inactive.

In the case of `Nc1ncn([C@@H]2O[C@H](CO)[C@@H](O)[C@H]2O)c(=O)n1`, the Potency in assay [1] was 2.11 µM (active) and 4.86 µM (active); in assay [3], 668 nM (active) and inactive; in assay [19], 3.01 µM (active) and 1.74 µM (active). Further, the Potency result in [2], in [5], in assay [6], in [7], in assay [8] and in assay [9] was “inactive” in each case. The Potency entry in assay [10], in [12], in assay [13], in [14], in [16] and in assay [18] was “inactive” throughout. Moreover, the outcome in [17], in [11] and in assay [15] was inactive.

As for `O=C(Nc1ccc([N+](=O)[O-])cc1Cl)c1cc(Cl)ccc1O`, the Potency in assay [1] was 298 nM (active) and 611 nM (active); in assay [2], 75 nM (active) and inactive; in assay [3], 94.4 nM (active) and 96.9 nM (active); in [6], 26.6 nM (active) and 9.7 nM (active). Further, the Potency result in assay [5], in assay [7], in [8], in assay [9], in [10] and in assay [12] was “inactive” each time. For the same molecule, the Potency result in [13], in assay [14], in assay [16] and in assay [18] was “inactive” each time. Further, the call in assay [17], in assay [11], in assay [15] and in assay [20] was inactive.

As for `CC(=O)c1ccccn1`, the Potency entry in [1], in [2], in [3], in assay [5], in assay [6] and in assay [7] was “inactive” each time. The Potency result in assay [8], in assay [9], in [10], in assay [13], in assay [14] and in assay [16] was “inactive” each time. Besides, the molecule was classed as inactive in [11], in assay [15] and in assay [20].

As for `CCCCOCCOCCO`, the Potency entry in assay [1], in assay [2], in assay [3], in assay [5], in assay [6] and in assay [7] was “inactive” throughout. Moreover, the Potency result in assay [8], in [9], in assay [10], in assay [12], in assay [13] and in assay [14] was “inactive” each time. Further, the Potency result in assay [16], in [18] and in [19] was “inactive” in each case. The outcome in assay [17], in assay [11] and in assay [15] was inactive.

In the case of `COc1ccc(OC)c(C(O)CNC(=O)CN)c1` (centres undefined), the Potency entry in assay [1], in [2], in assay [3], in assay [5], in assay [6] and in assay [7] was “inactive” in each case. Moreover, the Potency result in assay [8], in [9], in assay [10], in assay [12], in assay [13] and in assay [14] was “inactive” in each case. The Potency entry in [16], in assay [18] and in [19] was “inactive” in each case. For the same molecule, the outcome in [11], in [15] and in assay [20] was inactive.

As to `CNCCCC12CCC(c3ccccc31)c1ccccc12`, the Potency entry in assay [1], in assay [2], in assay [4], in assay [5], in assay [7] and in assay [8] was “inactive” each time. The Potency entry in [9], in [10], in [12], in assay [13], in assay [14] and in assay [16] was “inactive” in each case. Also, the Potency result in [18] and in assay [19] was “inactive” throughout. Further, the molecule was classed as inactive in assay [11] and in [15].
